Bioassay records: PubChem BioAssay, National Center for Advancing Translational Sciences (NCATS)
Most compounds without a hit are left out; they make up all but 4.3% or so of the library.
GLP1R inv ag: acts as inverse agonist at human GLP-1 receptor. P43220. HEK293 GLP-1R CRE-luciferase, luminescence, 24 h; GLP-1R form is constitutively active. Potency, µM (highest dose often 38.3 µM), usual class: inhibitors. actives 1.6% (n = 410,000); note: nearly all actives have a fitted effect of over 55% in size
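Constitutively active GLP-1R drives a cAMP-responsive luciferase in stably transfected HEK293 cells; test compounds are added after overnight (12 h) attachment and left 24 hr, and signal loss in luminescence marks inhibition.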
GLP1R ag: activates the human GLP-1 receptor; actives 0.007% (n = 380,000); HEK293 GLP-1R CRE-luciferase, luminescence, 4-6 h; cells express a hypersensitive GLP-1R form; Potency, µM (doses to about 45.6 µM), hits mostly activators; AID 624172; P43220
D3 antag: blocks the human D3 dopamine receptor | P35462 | max response, negative = inhibition, % | D3R cells, DiscoveRx beta-arrestin luminescence, antagonist mode; hits give low values | actives 2.5% (n = 360,000); in the data active = max response below about -50%; inconclusive = no clear call, values can overlap the other calls
Target sequence (P35462 whole entry, looked up): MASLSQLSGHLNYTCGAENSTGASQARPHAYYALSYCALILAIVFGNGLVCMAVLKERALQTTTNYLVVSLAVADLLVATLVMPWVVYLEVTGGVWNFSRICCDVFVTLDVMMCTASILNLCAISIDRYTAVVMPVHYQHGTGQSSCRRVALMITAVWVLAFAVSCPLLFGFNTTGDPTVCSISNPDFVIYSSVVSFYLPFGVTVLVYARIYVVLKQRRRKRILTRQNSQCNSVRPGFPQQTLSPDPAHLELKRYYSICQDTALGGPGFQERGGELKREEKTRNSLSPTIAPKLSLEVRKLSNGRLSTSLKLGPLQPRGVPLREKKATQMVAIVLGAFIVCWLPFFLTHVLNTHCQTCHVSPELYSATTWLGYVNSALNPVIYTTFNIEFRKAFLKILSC
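Cells plated overnight at 1500 cells/well, then exposed to library compounds with dopamine controls for 90 minutes at 37 degrees C. DiscoveRx reagent added for 30–60 minutes at room temperature; luminescence read, quantitative HTS format.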
D3 ag: agonists of human D3 dopamine receptor | max activation, % | AID 652048 | actives 0.58% (n = 410,000) | D3R DiscoveRx beta-arrestin cells, luminescence, 90 min; in the data active = max activation above about 30%
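Agonist mode: compounds and dopamine controls were applied to plated cells for 90 min at 37 degrees C after an overnight attachment at 1500 cells/well. Luminescent read-out followed 30 - 60 minutes at room temperature with DiscoveRx detection reagent.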
Each line names hits and unclear results; the compound was inactive in the other large screens; ! = not confirmed by another sample. Unless noted, calls come from the whole dose curve; as a rule, active = well fitted curve in the direction sought with a large enough effect; inconclusive = small, poorly fitted or top-dose-only effect, or another doubt; inactive = no such curve, though single readings can be large; an effect the other way counts as inactive or inconclusive.

CNS(=O)(=O)c1cccc(C(=O)Nc2cccnc2)c1	D3 antag -57.4
COc1ccc(CNC(=O)CCc2ccc(S(=O)(=O)N3CCCCCC3)cc2)cc1	none
CCCCCC(=O)N1C[C@H](n2cc(-c3ccc(F)cc3)nn2)[C@@H](O)C[C@@H]1c1ccc(Cl)cc1	GLP1R inv ag 10µM
CCC(=O)N1CCc2cc(OC)c(OC)cc2C1COc1ccc(F)cc1 (configuration not stated)	none
CC(NCc1ccc(OCc2ccc(Cl)cc2)cc1)C(O)c1ccccc1 (configuration not stated)	GLP1R inv ag 10µM
O=C(NC(=O)N1CCN(c2cccc(Cl)c2)CC1)c1ccc(Cl)cc1	GLP1R inv ag 3.2µM, D3 antag inconclusive
Cc1ccc(S(=O)(=O)N2CCCCC2)cc1C(=O)Nc1ccc(N2CCOCC2)cc1	none
O=S(=O)(Nc1ccc(N=Nc2ccccc2)cc1)c1ccccc1	D3 antag -52
CCOc1ccc(CNCc2c(C(=O)O)n(Cc3ccccc3C)c3cc(OC)ccc23)cc1OC	none (no result: GLP1R ag, D3 antag)
COc1ccc(CCNc2nc(-c3ccc(OC)c(OC)c3)cc(C(F)(F)F)n2)cc1OC	D3 ag 38 (no result: D3 antag)
CCOC(=O)C1(CCCc2ccccc2)CCN(Cc2nccn2CC)CC1	GLP1R inv ag 10µM
CC(C)(C)c1ccc(C(=O)NCC(c2cccs2)S(=O)(=O)c2ccc(F)cc2)cc1 (configuration not stated)	GLP1R inv ag 4.5µM (no result: GLP1R ag, D3 antag)
O=C(CN1CCN(Cc2ccc(Cl)cc2)C1=O)NCCCN1CCN(c2ccc(F)cc2)CC1	D3 antag -65.8
Cc1ccccc1[C@H](NC1c2ccccc2C=Cc2ccccc21)P(=O)(c1ccccc1)c1ccccc1	GLP1R inv ag inconclusive, D3 antag -55.5
Cc1cccc(C)c1NC(=O)C(c1ccc(C#N)cc1)n1c(=O)c(-c2ccccc2)nc2ccccc21 (configuration not stated)	GLP1R inv ag inconclusive, D3 antag -60 (no result: GLP1R ag)
O=C(O)Cc1ccc(NC2(c3ccccc3)C(=O)c3ccccc3C2=O)cc1	none (no result: D3 antag)
CN(/C(=N\S(=O)(=O)c1ccccc1)c1ccccc1)c1ccc(O)cc1	none
CCOC(=O)COc1ccc(C)cc1C(=O)c1ccn2nc(-c3ccc(C)cc3)cc2n1	none (no result: D3 antag)
CCN(CC)S(=O)(=O)c1ccc2c(c1)N(CC(=O)NCCc1ccccc1)C(=O)CO2	none (no result: GLP1R ag, D3 antag)
O=C(Nc1ccc(Cl)c(Cl)c1)C1=Cc2ccccc2OC1	GLP1R inv ag 10µM
CN(C)S(=O)(=O)c1ccc2c(c1)C(=O)c1cc(S(=O)(=O)N(C)C)ccc1CC2	none (no result: GLP1R inv ag, D3 antag, D3 ag)
NC(=S)NN=Cc1c[nH]c2nccnc12	D3 antag active
CC(C)c1ccc2c(c1)CCC1C(C)(CN)CCCC21C (configuration not stated)	GLP1R inv ag 5.62µM
COc1ccc(CNC(=O)c2ccc3c(c2)N(Cc2ccccc2F)C(=O)c2ccccc2S3=O)cc1 (configuration not stated)	none (no result: D3 antag)
COc1ccc(C(=O)CC(=O)C(=O)Nc2ccc(C)cc2Cl)cc1	D3 antag -64
COc1ccc(CCNC(=O)c2cc(Nc3cc(C)cc(C)c3)nc3ccccc23)cc1OC	GLP1R inv ag 4.5µM (no result: D3 antag)
O=C(c1cc2ccccc2o1)N1CCN(C/C=C/c2ccccc2)CC1	GLP1R inv ag 11.2µM, D3 antag -78.1
COc1ccc(-c2c(-c3cc(OC)cc(OC)c3)n(C)c3ccc(-c4cccc5[nH]ccc45)cc23)cc1	GLP1R inv ag inconclusive
NC(N)=NCCCC(N)C(=O)O (configuration not stated)	none (no result: GLP1R inv ag, D3 antag, D3 ag)
CC(Oc1ccc(Cl)cc1Cl)C(=O)NC(=S)N1CCc2ccccc21 (configuration not stated)	GLP1R inv ag 10µM
Cc1ccc2c(c1)C(=C(C#N)C#N)C(=O)N2CCN1CCOCC1	none
CCOCCCNC(=O)CN1C(=O)c2c(c3ccccc3n2C)C1c1ccc(OC)cc1 (configuration not stated)	none (no result: GLP1R ag, D3 antag)
COc1ccc(OCc2cccc(C(=O)O)c2)cc1	none
CCOc1ccc(NC(=O)C(=O)NCCN2CCN(C(=O)c3ccc(C)cc3)CC2)cc1	D3 antag -60
CC(C)c1ccc(OCC(O)CNC(C)c2ccccc2)cc1 (configuration not stated)	GLP1R inv ag inconclusive
CC(=O)c1ccc(N2CCN(C(=O)c3cc4c(s3)CCCC4)CC2)cc1	none
COc1ccc([C@@H]2[C@@H]3C(=O)N(C(C)(C)C)C(=O)[C@@H]3[C@]3(C)C(=O)N(c4ccc(C)cc4)C(=O)N23)cc1	none
COc1cc([N+](=O)[O-])c2ncsc2c1	none
CCc1ccccc1NC(=O)CN1C(=O)COc2ccc(S(=O)(=O)N3CCCCCC3)cc21	none (no result: GLP1R ag, D3 antag)
COC(=O)c1cc(NC(=O)CC2SC(=Nc3ccccc3)N(CCc3c[nH]c4ccccc34)C2=O)cc(C(=O)OC)c1 (configuration not stated)	GLP1R inv ag 4.47µM
CC(C)CC(NC(=O)CNC(=O)C(Cc1ccc(O)cc1)NC(=O)C(CO)NC(=O)C(Cc1c[nH]c2ccccc12)NC(=O)C(Cc1cnc[nH]1)NC(=O)C1CCC(=O)N1)C(=O)NC(CCCN=C(N)N)C(=O)N1CCCC1C(=O)NCC(N)=O (configuration not stated)	none (no result: GLP1R inv ag, D3 antag, D3 ag)
Cc1ccc(NC(=S)N/N=C/c2cccn2Cc2ccccc2F)cc1	D3 antag -53.4
CCCC(=O)Nc1ccc(C(=O)Nc2cc(C(F)(F)F)ccc2Cl)cc1	GLP1R inv ag 6.31µM
COc1ncccc1C(=O)N1CCC(n2nccc2NC(=O)CC(C)C)CC1	D3 antag -52.1
COc1ccc(CN2CC[C@H]3C=CCc4cccc(c43)C2)cc1	GLP1R inv ag inconclusive, D3 antag -103
CC(/C=C\c1ccccc1)=C/C(=O)O	none
Cc1ccc(NC(=O)NCc2cccn2Cc2ccccc2)c(C)c1	none (no result: GLP1R ag, D3 antag)
O=C(CSc1nccn1-c1ncc(C(F)(F)F)cc1Cl)c1ccc(Cl)cc1	D3 antag -107
CC(C)(C)c1ccc(CN2C3=NCCCN3c3ccccc32)cc1	GLP1R inv ag inconclusive, D3 antag -63
CCCCCC(=O)N1C[C@H](O)[C@@H](n2cc(-c3ccc(F)cc3)nn2)C[C@@H]1c1ccc(C)cc1	GLP1R inv ag 10µM
COCCN(CCOC)c1nc(-c2ccc([N+](=O)[O-])cc2)nc2ccccc12	none
O=C(Nc1ccc(Cl)cc1)Nc1nnc(-c2ccncc2)s1	D3 ag 49
CC[C@]12c3[nH]c4cc(CCC(=O)N(C)C)ccc4c3CCN1C(=O)[C@@H](CC(=O)NCCC1=CCCCC1)C[C@@H]2C(=O)N1CCN(C(=O)c2ccco2)CC1	none
COc1ccc(CCC(C)NCc2ccc(C(F)(F)F)cc2)cc1 (configuration not stated)	GLP1R inv ag inconclusive, D3 antag inconclusive
O=C(c1ccc2c(c1)OCO2)C1CCCN(C2CCN(CCc3ccccc3)CC2)C1 (configuration not stated)	GLP1R inv ag inconclusive, D3 antag -84.2
O=c1c2sc3ccccc3c2n(Cc2ccccc2F)c(=O)n1CCc1ccccc1	none (no result: D3 antag)
CCOC(=O)C(=O)N(C)c1c(CC)nc2c(OCCC3CCCCC3)cccn12	GLP1R inv ag inconclusive, D3 antag -84.4
O=C(NC1CCCCC1)C(c1ccncc1)n1c(=O)c(-c2cc3ccccc3[nH]2)nc2ccccc21 (configuration not stated)	GLP1R inv ag inconclusive (no result: GLP1R ag)
CCOc1ccccc1NC(=O)C1CCCN(S(=O)(=O)c2cccs2)C1 (configuration not stated)	none (no result: D3 antag)
